Measured values as given in the supplement of paper PMC8728848.
Only a selection was taken, and the strongest signals are over-represented in it overall.

Key:
Test in all cases: glycan array binding signal (z-score within array); higher = stronger binding
Conditions in all cases: glycan notation: IUPAC condensed, linker removed
[1] = target: Fuc(a1-2)[Gal(a1-3)]Gal(b1-4)GlcNAc(b1-3)GalNAc
Method in brief: (§1)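 Negative Z-scores can be read as non-binding. The Z-score is calculated within each array and then averaged across arrays of one protein sequence at different concentrations or buffers and across linkers. Arrays, 3228 in all, were curated from the Consortium for Functional Glycomics database and kept only where the protein sequence was available.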

[2] = target: Gal(a1-3)Gal(b1-3)GlcNAc(b1-3)GalNAc
Method in brief: as §1

Gal(a1-4)Gal(b1-4)Glc = target: Gal(a1-4)Gal(b1-4)Glc
Method in brief: as §1

Gal(a1-6)Glc = target: Gal(a1-6)Glc
Method in brief: as §1

[3] = target: Gal(b1-3)GlcNAc(a1-6)Gal(b1-4)GlcNAc
Method in brief: as §1

[4] = target: Gal(b1-3)GlcNAc(b1-2)Man(a1-3)[Gal(b1-3)GlcNAc(b1-2)Man(a1-6)]Man(b1-4)GlcNAc(b1-4)GlcNAc
Method in brief: as §1

[5] = target: Gal(b1-3)GlcNAc(b1-3)GalNAc
Method in brief: as §1

[6] = target: Gal(b1-3)[Fuc(a1-4)]GlcNAc(b1-3)Gal(b1-4)[Fuc(a1-3)]GlcNAc
Method in brief: as §1

[7] = target: Gal(b1-3)[GlcNAc(b1-6)]GalNAc
Method in brief: as §1

[8] = target: Gal(b1-4)GlcNAc(b1-2)Man(a1-3)Man(b1-4)GlcNAc(b1-4)GlcNAc
Method in brief: as §1

[9] = target: Gal(b1-4)GlcNAc(b1-2)Man(a1-3)[Gal(b1-4)GlcNAc(b1-2)Man(a1-6)]Man(b1-4)GlcNAc(b1-4)GlcNAc
Method in brief: as §1

[10] = target: Gal(b1-4)GlcNAc(b1-2)Man(a1-3)[Gal(b1-4)GlcNAc(b1-2)Man(a1-6)]Man(b1-4)GlcNAc(b1-4)[Fuc(a1-6)]GlcNAc
Method in brief: as §1

[11] = target: Gal(b1-4)GlcNAc(b1-2)Man(a1-3)[Gal(b1-4)GlcNAc(b1-2)][GlcNAc(b1-4)]Man(b1-4)GlcNAc(b1-4)GlcNAc
Method in brief: as §1

[12] = target: Gal(b1-4)GlcNAc(b1-2)Man(a1-3)[GlcNAc(b1-2)Man(a1-6)]Man(b1-4)GlcNAc(b1-4)GlcNAc
Method in brief: as §1

[13] = target: Gal(b1-4)GlcNAc(b1-2)Man(a1-3)[Man(a1-6)]Man(b1-4)GlcNAc(b1-4)GlcNAc
Method in brief: as §1

Gal3S6S(b1-4)GlcNAc6S = target: Gal3S6S(b1-4)GlcNAc6S
Method in brief: as §1

Gal6S(b1-4)GlcNAc = target: Gal6S(b1-4)GlcNAc
Method in brief: as §1

GalNAc(b1-6)GalNAc = target: GalNAc(b1-6)GalNAc
Method in brief: as §1

Glc(a1-6)Glc(a1-6)Glc = target: Glc(a1-6)Glc(a1-6)Glc
Method in brief: as §1

GlcA(b1-3)Gal = target: GlcA(b1-3)Gal
Method in brief: as §1

GlcNAc(b1-3)Gal = target: GlcNAc(b1-3)Gal
Method in brief: as §1

GlcNAc(b1-4)GlcNAc = target: GlcNAc(b1-4)GlcNAc
Method in brief: as §1

[14] = target: GlcNAc6S(b1-3)Gal(b1-4)GlcNAc
Method in brief: as §1

[15] = target: Man(a1-2)Man(a1-2)Man(a1-6)[Man(a1-3)]Man
Method in brief: as §1

[16] = target: Man(a1-2)Man(a1-3)[Man(a1-2)Man(a1-6)]Man(a1-6)[Man(a1-2)Man(a1-2)Man(a1-3)]Man
Method in brief: as §1

Man(b1-4)GlcNAc = target: Man(b1-4)GlcNAc
Method in brief: as §1

Neu5Ac(a2-3)GalNAc = target: Neu5Ac(a2-3)GalNAc
Method in brief: as §1

[17] = target: Neu5Ac(a2-6)Gal(b1-4)GlcNAc(b1-2)Man(a1-3)[Man(a1-6)]Man(b1-4)GlcNAc(b1-4)GlcNAc
Method in brief: as §1

[18] = target: Neu5Ac(a2-6)Gal(b1-4)GlcNAc(b1-2)Man(a1-6)[Gal(b1-4)GlcNAc(b1-2)Man(a1-3)]Man(b1-4)GlcNAc(b1-4)GlcNAc
Method in brief: as §1

[19] = target: Neu5Ac(a2-6)Gal(b1-4)GlcNAc(b1-2)Man(a1-6)[GlcNAc(b1-2)Man(a1-3)]Man(b1-4)GlcNAc(b1-4)GlcNAc
Method in brief: as §1

[20] = target: Neu5Ac(a2-6)GlcNAc(b1-4)GlcNAc(b1-4)GlcNAc
Method in brief: as §1

Neu5Ac(a2-8)Neu5Ac = target: Neu5Ac(a2-8)Neu5Ac
Method in brief: as §1

[21] = target: Fuc(a1-2)[Gal(a1-3)]Gal(b1-4)GlcNAc
Method in brief: as §1

[22] = target: Fuc(a1-2)[GalNAc(a1-4)]Gal(b1-4)GlcNAc
Method in brief: as §1

Gal(b1-3)GalNAc = target: Gal(b1-3)GalNAc
Method in brief: as §1

[23] = target: Gal(b1-3)GalNAc(b1-3)Gal(a1-4)Gal(b1-4)Glc
Method in brief: as §1

[24] = target: Gal(b1-3)GlcNAc(b1-3)Gal(b1-4)Glc
Method in brief: as §1

Gal(b1-4)Glc6S = target: Gal(b1-4)Glc6S
Method in brief: as §1

[25] = target: Gal(b1-4)GlcNAc(b1-3)Gal(b1-4)Glc
Method in brief: as §1

Gal3S(b1-4)Glc = target: Gal3S(b1-4)Glc
Method in brief: as §1

GalNAc(a1-3)Gal = target: GalNAc(a1-3)Gal
Method in brief: as §1

[26] = target: GlcNAc(b1-2)Gal(b1-3)GalNAc
Method in brief: as §1

[27] = target: Man(a1-2)Man(a1-3)[Man(a1-2)Man(a1-6)]Man(a1-6)[Man(a1-2)Man(a1-2)Man(a1-3)]Man(b1-4)GlcNAc(b1-4)GlcNAc
Method in brief: as §1

Man(a1-3)[Man(a1-6)]Man = target: Man(a1-3)[Man(a1-6)]Man
Method in brief: as §1

[28] = target: Neu5Ac(a2-3)Gal(b1-3)GlcNAc
Method in brief: as §1

Neu5Ac(a2-3)Gal(b1-4)Glc = target: Neu5Ac(a2-3)Gal(b1-4)Glc
Method in brief: as §1

[29] = target: Neu5Ac(a2-3)Gal(b1-4)GlcNAc6S
Method in brief: as §1

[30] = target: Neu5Ac(a2-6)Gal(b1-4)GlcNAc(b1-3)Gal(b1-4)GlcNAc
Method in brief: as §1

Neu5Ac(a2-6)GalNAc = target: Neu5Ac(a2-6)GalNAc
Method in brief: as §1

B1: ASAL (Allium sativum), P83886 (protein)
chain: MGRTTSSPKAMMRIATVAAILTILASTCMARNVLTNGEGLYAGQSLDVEQYKFIMQDDCNLVLYEYSTPIWASNTGVTGKNGCRAVMQRDGNFVVYDVNGRPVWASNSVRGNGNYILVLQKDRNVVIYGSDIWSTGTYRRSVGGAVVMAMNGTVDGGSVIGPVVVNQNVTAAIRKVGTGAA
[1]
  glycan array binding signal (z-score): -0.201
[2]
  glycan array binding signal (z-score): -0.206
Gal(a1-4)Gal(b1-4)Glc
  glycan array binding signal (z-score): -0.282
Gal(a1-6)Glc
  glycan array binding signal (z-score): -0.285
[3]
  glycan array binding signal (z-score): -0.252
[4]
  glycan array binding signal (z-score): -0.113
[5]
  glycan array binding signal (z-score): -0.178
[6]
  glycan array binding signal (z-score): -0.218
[7]
  glycan array binding signal (z-score): -0.267
[8]
  glycan array binding signal (z-score): 6.55
[9]
  glycan array binding signal (z-score): 5.54
[10]
  glycan array binding signal (z-score): 7.04
[11]
  glycan array binding signal (z-score): -0.228
[12]
  glycan array binding signal (z-score): 5.91
[13]
  glycan array binding signal (z-score): 7.21
Gal3S6S(b1-4)GlcNAc6S
  glycan array binding signal (z-score): -0.238
Gal6S(b1-4)GlcNAc
  glycan array binding signal (z-score): -0.193
GalNAc(b1-6)GalNAc
  glycan array binding signal (z-score): -0.24
Glc(a1-6)Glc(a1-6)Glc
  glycan array binding signal (z-score): -0.234
GlcA(b1-3)Gal
  glycan array binding signal (z-score): 5.39
GlcNAc(b1-3)Gal
  glycan array binding signal (z-score): -0.3
GlcNAc(b1-4)GlcNAc
  glycan array binding signal (z-score): -0.252
[14]
  glycan array binding signal (z-score): -0.065
[15]
  glycan array binding signal (z-score): 2.53
[16]
  glycan array binding signal (z-score): 4.09
Man(b1-4)GlcNAc
  glycan array binding signal (z-score): -0.236
Neu5Ac(a2-3)GalNAc
  glycan array binding signal (z-score): -0.276
[17]
  glycan array binding signal (z-score): 0.085
[18]
  glycan array binding signal (z-score): 4.59
[19]
  glycan array binding signal (z-score): 5.01
[20]
  glycan array binding signal (z-score): -0.29
Neu5Ac(a2-8)Neu5Ac
  glycan array binding signal (z-score): -0.25

B2: DCAL1 (Homo sapiens), Q8IZS7 (protein)
chain: MVSNFFHVIQVFEKSATLISKTEHIGFVIYSWRKSTTHLGSRRKFAISIYLSEVSLQKYDCPFSGTSFVVFSLFLICAMAGDVVYADIKTVRTSPLELAFPLQRSVSFNFSTVHKSCPAKDWKVHKGKCYWIAETKKSWNKSQNDCAINNSYLMVIQDITAMVRFNI
[21]
  glycan array binding signal (z-score): -0.172
[22]
  glycan array binding signal (z-score): -0.139
Gal(b1-3)GalNAc
  glycan array binding signal (z-score): -0.214
[23]
  glycan array binding signal (z-score): -0.25
[24]
  glycan array binding signal (z-score): -0.181
Gal(b1-4)Glc6S
  glycan array binding signal (z-score): -0.212
[25]
  glycan array binding signal (z-score): 1.75
Gal3S(b1-4)Glc
  glycan array binding signal (z-score): -0.249
Gal3S6S(b1-4)GlcNAc6S
  glycan array binding signal (z-score): 1.34
GalNAc(a1-3)Gal
  glycan array binding signal (z-score): -0.202
Glc(a1-6)Glc(a1-6)Glc
  glycan array binding signal (z-score): -0.234
[26]
  glycan array binding signal (z-score): -0.121
[15]
  glycan array binding signal (z-score): -0.251
[27]
  glycan array binding signal (z-score): 5.03
Man(a1-3)[Man(a1-6)]Man
  glycan array binding signal (z-score): -0.223
[28]
  glycan array binding signal (z-score): -0.253
Neu5Ac(a2-3)Gal(b1-4)Glc
  glycan array binding signal (z-score): -0.211
[29]
  glycan array binding signal (z-score): -0.184
[30]
  glycan array binding signal (z-score): -0.203
Neu5Ac(a2-6)GalNAc
  glycan array binding signal (z-score): 0.533
